Results: PubChem BioAssay AID1159580 (chemical genetic matrix, 2015)
The campaign covered roughly 5,500 compounds. About 2,000 (36%) were called active. Roughly 18% stayed inconclusive and do not appear here. No stated cut-off is given here; in the data, active means normalized growth mostly below about 0.91 (no sharp cut-off); inconclusive means no clear call, values can overlap the other calls; inactive means mostly above about 0.92. The list shows a part of the results.

Experiment: chemical genetic growth profiling, strain panel (AID 1159580);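 further: tested at 20 µM; growth read once vehicle control cultures reached saturation at 30 °C; 1 = growth at the plate median or of vehicle wells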
Details: S. cerevisiae deletion strains, growth OD

Measured: normalized growth

OC[C@H]1NC[C@@H](O)[C@@H]1O
inactive: locus YAL040C, strain CLN3, stronger effect = lower value 0.993 | locus YCL061C, strain MRC1 (second series), stronger effect = lower value 1 | locus YDR363W, strain ESC2, stronger effect = lower value 1.02 | locus YER002W, strain NOP16, stronger effect = lower value 0.998 | locus YGR229C, strain SMI1, stronger effect = lower value 1.02 | locus YNL153C, strain GIM3, stronger effect = lower value 0.999 | locus YNL175C, strain NOP13, stronger effect = lower value 0.991 | locus YNL197C, strain WHI3, stronger effect = lower value 1 | locus YNL224C, strain SQS1, stronger effect = lower value 0.992 | locus YOR083W, strain WHI5 (second series), stronger effect = lower value 1.01 | locus YPL055C, strain LGE1, stronger effect = lower value 0.996 | locus YPL241C, strain CIN2, stronger effect = lower value 1.01
